The text below walks through data of PubChem BioAssay (Tox21).

Unmarked numbers belong to inactive results. Results filed as inconclusive are left out. Active and inactive are the calls of the source. Unless noted, calls follow the shape of the dose curve; as a rule, active = well fitted curve in the direction sought with a large enough effect in the repeat runs; inconclusive = weak or mixed curves; inactive = no such curve, though single readings can be large; an effect the other way counts as inactive or inconclusive.

The nature of assay [1]: qHTS assay to identify small molecule agonists of the hypoxia (HIF-1) signaling pathway - cell viability counter screen (AID 1224844; calls by dose curve; also: nearly all actives have a fitted effect of over 50% in size; also: potency is read from the fitted curve at half-maximal effect). The method in brief: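 ME-180 HRE-bla cells, 2,000/well, 0.5% dialyzed FBS; 5 hr settle, 17 hr compound at 37C/5% CO2; CCF4-AM reporter read first, then CellTiter-Glo luminescence after 30 min RT.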
A general note: In qHTS, concentration-response curves come from the screen itself.

A short description of assay [2]: qHTS assay to identify small molecule agonists of the hypoxia (HIF-1) signaling pathway (AID 1224846; active = well fitted activation curve with a large enough effect in the signal ratio in the repeat runs, not every such curve was filed as active; the % refers to the signal ratio). In a few lines: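 Cell line: CellSensor HRE-bla ME-180; 2,000 cells/well; 0.5% dialyzed FBS; 5 h preincubation; DMSO compound pin transfer; 17 h, 37C, 5% CO2; CCF4-AM added; bla FRET signal scored for activation.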
Assay [3] can be described thus: qHTS assay to identify small molecule agonists of H2AX - cell viability counter screen (AID 1224847; calls by dose curve; also: nearly all actives have a fitted effect of over 30% in size; also: potency is read from the fitted curve at half-maximal effect). In a few lines:
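Read-out: CellTiter-Glo luminescence, 30 min RT. Cells: wild-type CHO-K1, 1000/well, 10% FBS, plated overnight at 37C. Treatment: 15 concentrations, 3 hr, 37C, 0.76% DMSO.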

The nature of assay [4]: qHTS RealTime-Glo MT Cell Viability Assay in HepG2 cells - 24 hour (AID 1224867). Also: nearly all actives have a fitted effect of over 50% in size. Also: potency is read from the fitted curve at half-maximal effect. In a few lines: (§1)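 Compound treatment began 5 h after plating HepG2 cells (600/well) with NanoLuc luciferase and prosubstrate. Plates stayed at 37 C for 40 h; luminescence was captured at six time points, 0 h through 40 h.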
Assay [5] is described as follows: qHTS RealTime-Glo MT Cell Viability Assay in HEK293 cells - 32 hour (AID 1224868). Also: nearly all actives have a fitted effect of over 50% in size. Also: potency is read from the fitted curve at half-maximal effect. The method in brief:
(§2)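 Quantitative high-throughput screen of the Tox21 10K library in HEK293: cells and RealTime-Glo reagents plated together, compound added at 5 h, luminescence monitored through 40 h at 37 C.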

A short description of assay [6]: A CellTox Green Cytotoxicity Assay to monitor cytotoxicity in HEK293 cells - 0 hour (AID 1224869). Also: nearly all actives have a fitted effect of over 50% in size. In a few lines: (§3)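 Nonlytic real-time cytotoxicity: HEK293 + CellTox Green reagent plated, 5 h preincubation, pintool compound addition (23 nL in DMSO), 37 C for 40 h, fluorescence measured at successive time points.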
The nature of assay [7]: A CellTox Green Cytotoxicity Assay to monitor cytotoxicity in HEK293 cells - 40 hour (AID 1224871). Also: nearly all actives have a fitted effect of over 45% in size. Also: potency is read from the fitted curve at half-maximal effect. In a few lines:
as §3

Assay [8] can be described thus: qHTS RealTime-Glo MT Cell Viability Assay in HEK293 cells - 16 hour (AID 1224872). Also: nearly all actives have a fitted effect of over 50% in size. Also: potency is read from the fitted curve at half-maximal effect. The method in brief:
as §2

The nature of assay [9]: qHTS RealTime-Glo MT Cell Viability Assay in HepG2 cells - 8 hour (AID 1224873). Also: nearly all actives have a fitted effect of over 55% in size. Also: potency is read from the fitted curve at half-maximal effect. The method in brief: (§4)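 Real-time viability: cells seeded at 600 per well together with NanoLuc and cell-permeant prosubstrate, compounds added after 5 h incubation. Luminescence tracked at 0, 8, 16, 24, 32 and 40 h of exposure.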
The nature of assay [10]: qHTS RealTime-Glo MT Cell Viability Assay in HEK293 cells - 40 hour (AID 1224874). Also: nearly all actives have a fitted effect of over 50% in size. Also: potency is read from the fitted curve at half-maximal effect. The note with it: RealTime-Glo luminescence; max response: active compounds read low. In a few lines:
(§5)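 Cells were seeded together with NanoLuc luciferase and a prosubstrate that viable cells reduce to a luciferase substrate. After a 5 h incubation at 37 C/5% CO2, compounds were added and luminescence was measured repeatedly during 40 h of treatment.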

Assay [11] can be described thus: A CellTox Green Cytotoxicity Assay to monitor cytotoxicity in HEK293 cells - 24 hour (AID 1224875). Also: nearly all actives have a fitted effect of over 45% in size. Also: potency is read from the fitted curve at half-maximal effect. The method in brief: as §3
Assay [12] in a line: A CellTox Green Cytotoxicity Assay to monitor cytotoxicity in HepG2 cells - 16 hour (AID 1224876). Also: nearly all actives have a fitted effect of over 45% in size. Also: potency is read from the fitted curve at half-maximal effect. The method in brief: (§6)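 Read-out is fluorescence of a cyanine dye excluded from live cells that stains DNA of dead HepG2 cells, with signal proportional to cytotoxicity. Plates were read at 0, 8, 16, 24, 32 and 40 h after compound addition.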
Assay [13] is described as follows: qHTS RealTime-Glo MT Cell Viability Assay in HepG2 cells - 32 hour (AID 1224877). Also: nearly all actives have a fitted effect of over 55% in size. Also: potency is read from the fitted curve at half-maximal effect. In a few lines:
as §1

The nature of assay [14]: A CellTox Green Cytotoxicity Assay to monitor cytotoxicity in HepG2 cells - 24 hour (AID 1224878). Also: nearly all actives have a fitted effect of over 45% in size. In a few lines:
as §6

The nature of assay [15]: A CellTox Green Cytotoxicity Assay to monitor cytotoxicity in HepG2 cells - 40 hour (AID 1224879). Also: nearly all actives have a fitted effect of over 40% in size. Also: potency is read from the fitted curve at half-maximal effect. The method in brief: as §6
Assay [16] is described as follows: qHTS RealTime-Glo MT Cell Viability Assay in HEK293 cells - 0 hour (AID 1224880). The method in brief:
as §5

Assay [17] in a line: qHTS RealTime-Glo MT Cell Viability Assay in HepG2 cells - 40 hour (AID 1224870). Also: nearly all actives have a fitted effect of over 50% in size. Also: potency is read from the fitted curve at half-maximal effect. The method in brief: as §4
A short description of assay [18]: qHTS assay to identify small molecule agonists of H2AX (AID 1224845; active = well fitted activation curve with a large enough effect in the signal ratio in the repeat runs, not every such curve was filed as active; the % refers to the signal ratio). In a few lines:
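Phospho-H2AX Ser139 measured by HTRF (ex 320 nm; em 665 and 620 nm) after 24 hr antibody incubation. Compounds, 15 concentrations, 0.76% DMSO, were applied to CHO-K1 cells for 3hr at 37C before lysis.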

Assay [19] is described as follows: qHTS assay to identify small molecule antagonists of the estrogen related receptor (ERR) signaling pathway from Tox21 library (AID 1224848). Also: nearly all actives have a fitted effect of over 50% in size. The method in brief: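 Reading was by luminescence 30 min after ONE-Glo addition. Before that, ERR cells at 2,000 per well had rested 6 h at 37 C/5% CO2 and then received pin-tooled compounds in DMSO for 18 h at 37 C.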
Assay [20] can be described thus: qHTS assay to identify small molecule agonists of the estrogen related receptor (ERR) signaling pathway from Tox21 library (AID 1224849; calls by dose curve; also: nearly all actives have a fitted effect of over 15% in size). Conditions: ERR reporter cell line, ONE-Glo luciferase, 18 h; at 92.4 µM (top of the series) unless noted. The method in brief:
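ERR cells, 6 h pre-incubation 37 C/5% CO2; cpd in DMSO pinned; 18 h 37 C; ONE-Glo added, 30 min RT; luminescence read. Agonist mode, qHTS.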
% is scaled to controls: 0 for no effect and ±100 for the full control effect.

Turning to `CC(=O)O.CC(=O)O.CC(=O)O.CC(=O)O.CC(=O)O.CC(=O)O.CC(=O)O.O.O.[Cr].[Cr].[Cr]`, the Potency entry in assay [1], in assay [2], in assay [3], in assay [4], in assay [5] and in assay [6] was “inactive” throughout. The Potency result in [7], in assay [8], in [9], in assay [11], in assay [12] and in [13] was “inactive” in each case. Moreover, the Potency result in assay [14], in assay [15] and in [16] was “inactive” throughout. In addition, the max response in assay [10] is 2.64%.

With `O=[N+]([O-])c1cccc2cccc([N+](=O)[O-])c12`, the Potency entry in assay [1], in assay [2], in assay [3], in [4], in [5] and in [6] was “inactive” each time. The Potency result in assay [17], in assay [7], in [9], in assay [11], in [12] and in assay [13] was “inactive” each time. The Potency entry in assay [14], in assay [15] and in assay [16] was “inactive” in each case. Moreover, the max response in assay [10] is -12.3%.

For the compound `CNC(C)(C)Cc1ccccc1`, the Potency result in [18], in assay [2], in assay [3], in [4], in assay [5] and in assay [6] was “inactive” in each case. The Potency result in assay [17], in [7], in assay [8], in [9], in [11] and in assay [12] was “inactive” in each case. Moreover, the Potency result in [13], in [14], in assay [15] and in assay [16] was “inactive” throughout. In addition, the max response in [10] is 6.36%.

On to `CC[C@H](C)[C@H]1O[C@]2(C=C[C@@H]1C)C[C@@H]1C[C@@H](C/C=C(\C)[C@@H](O[C@H]3C[C@H](OC)[C@@H](O[C@H]4C[C@H](OC)[C@@H](NC)[C@H](C)O4)[C@H](C)O3)[C@@H](C)/C=C/C=C3\CO[C@@H]4[C@H](O)C(C)=C[C@@H](C(=O)O1)[C@]34O)O2`, for which the Potency is 21.9 µM (active) in [1]; 16 µM (active) in assay [3]; 9.77 µM (active) in [4]; 4.9 µM (active) in assay [5]; 9.77 µM (active) in assay [17]; 11 µM (active) in assay [7]. The Potency in assay [8] was 6.92 µM (active); in assay [9], 15.5 µM (active); in [10], 4.36 µM (active); in [11] it was 13.8 µM (active); in assay [12], 15.5 µM (active); in assay [13] it was 9.77 µM (active). Besides, in assay [15], the Potency is 9.77 µM (active). The Potency entry in assay [6] and in [16] was “inactive” in each case.

In the case of `COc1nc(C)nc(NC(=O)NS(=O)(=O)c2ccccc2Cl)n1`, the Potency result in assay [18], in assay [2], in assay [3], in assay [19], in assay [4] and in [5] was “inactive” throughout. The Potency entry in [6], in assay [17], in assay [7], in assay [9], in assay [11] and in [12] was “inactive” each time. Also, the Potency result in assay [13], in assay [15] and in assay [16] was “inactive” throughout. Also, the activity change, positive = activation in assay [20] is 7.61%. Moreover, the max response in assay [10] was 1.45%.

Take `CC(C)C(Nc1ccc(C(F)(F)F)cc1Cl)C(=O)OC(C#N)c1cccc(Oc2ccccc2)c1` (stereo unspecified): the Potency entry in assay [1], in assay [3], in [4], in assay [5], in assay [6] and in assay [7] was “inactive” in each case. The Potency result in assay [9], in assay [11], in [12], in assay [13], in assay [14] and in assay [15] was “inactive” throughout. Moreover, in assay [16], the Potency entry is “inactive”. The max response in [10] is -20.4%.

With `CCOP(=O)(OCC)Oc1nc(Cl)c(Cl)cc1Cl`, the Potency result in assay [1], in assay [3], in assay [4], in [5], in [6] and in [17] was “inactive” in each case. Further, the Potency entry in [7], in assay [8], in [9], in assay [11], in assay [12] and in assay [13] was “inactive” throughout. The Potency result in [14], in [15] and in assay [16] was “inactive” in each case. In addition, in assay [10], the max response was -5.34%.
